Results reported in the antibiotic and cytotoxicity screens of Wong et al. (2023).
The whole screen tested about 39,000 compounds, of which about 3,300 (8.5%) were called active. The list comes from a sample in which actives are over-represented; it also holds similar structures and randomly drawn compounds.

These compounds were tested on HepG2 (assay: cytotoxicity call (relative viability < 0.9)). Conditions: 10 µM.

Row | SMILES | cytotoxicity call
1 | C[C@@H]1CN([C@H](C)CO)C(=O)Cc2cc(NC(=O)c3ccncc3)ccc2O[C@@H]1CN(C)C(=O)NC1CCCCC1 | inactive
2 | Cc1ccccc1S(=O)(=O)N1C[C@H](O)COC[C@H]2O[C@H](CC(=O)NCc3ccccc3Cl)CC[C@@H]21 | inactive
3 | COc1cccc(S(=O)(=O)Nc2ccc3c(c2)[C@@H]2C[C@@H](CC(=O)NCCc4ccccc4)O[C@@H](CO)[C@@H]2O3)c1 | inactive
4 | C[C@H]1CN([C@@H](C)CO)C(=O)Cc2cc(NC(=O)Nc3ccc4c(c3)OCO4)ccc2O[C@@H]1CN(C)Cc1ccc(-c2ccccc2)cc1 | active
5 | C[C@@H]1CN([C@H](C)CO)C(=O)c2cc(NC(=O)Nc3ccc(C(F)(F)F)cc3)ccc2O[C@H]1CN(C)S(=O)(=O)c1ccc(F)cc1 | active
6 | C[C@@H]1CN([C@@H](C)CO)C(=O)c2cc(C#CCc3ccccc3)cnc2O[C@H]1CN(C)C(=O)C1CCOCC1 | inactive
7 | C[C@@H]1CN([C@@H](C)CO)C(=O)c2cc(-c3cccnc3)cnc2O[C@@H]1CN(C)Cc1ccc(Oc2ccccc2)cc1 | inactive
8 | O=C(CCCCCCC(=O)Nc1ccc([C@H]2O[C@@H](COc3ccccc3)C[C@H](c3ccccc3)O2)cc1)NO | inactive
9 | C[C@H]1CN([C@@H](C)CO)C(=O)c2cccc(NS(=O)(=O)c3ccc(F)cc3)c2O[C@@H]1CN(C)Cc1ccc(Cl)c(Cl)c1 | inactive
10 | C[C@@H]1CN([C@@H](C)CO)C(=O)c2cc(NC(=O)Nc3ccc(C(F)(F)F)cc3)ccc2O[C@H]1CN(C)C(=O)Nc1ccc(C(F)(F)F)cc1 | inactive
11 | CCc1nc2ccc(C(=O)N3CCN(S(=O)(=O)CC)CC3)cn2c1N(CC)C(=O)CCC1CCCC1 | inactive
12 | COc1ccccc1CN1C(=O)c2ccccc2[C@](Cc2ccccc2I)(C(=O)NCCCN(C)C)[C@@H]1c1ccc(CO)cc1 | active
13 | C[C@@H]1CN([C@@H](C)CO)C(=O)c2cccc(NS(=O)(=O)c3cccs3)c2O[C@@H]1CN(C)Cc1ccc(Oc2ccccc2)cc1 | inactive
14 | CCCCNc1ccc(C(=O)OCCOCCOCCOCCOCCOCCOCCOCCOCCOC)cc1 | inactive
15 | C[C@H](CO)N1C[C@H](C)[C@@H](CN(C)Cc2ccc(-c3ccccc3)cc2)Oc2c(NC(=O)CCCCCC(=O)Nc3ccccc3N)cccc2C1=O | active
16 | C[C@H](O)C#Cc1ccc2c(c1)O[C@H](CN(C)C(=O)c1ccncc1)[C@@H](C)CN([C@H](C)CO)S2(=O)=O | inactive
17 | C[C@@H]1CN([C@@H](C)CO)C(=O)c2cccc(NC(=O)CCCCCC(=O)Nc3ccccc3N)c2O[C@H]1CN(C)Cc1ccc(Cl)c(Cl)c1 | inactive
18 | C[C@@H]1CCCCO[C@H](CN(C)Cc2ccncc2)[C@H](C)CN([C@@H](C)CO)C(=O)c2cc(NC(=O)C3CCCCC3)ccc2O1 | active
19 | COc1ccc(S(=O)(=O)N(C)C[C@@H]2Oc3c(NC(=O)Nc4cccc5ccccc45)cccc3C(=O)N([C@@H](C)CO)C[C@H]2C)cc1 | inactive
20 | C[C@H]1CCCCO[C@H](CN(C)C(=O)Cc2ccccc2)[C@@H](C)CN([C@@H](C)CO)C(=O)c2cc(NC(=O)Nc3ccc4c(c3)OCO4)ccc2O1 | inactive

Row | SMILES | cytotoxicity call
21 | Oc1cc(O)c2cc(O)c(-c3ccc(O)c(O)c3)[o+]c2c1.[Cl-] | inactive
22 | C[C@H](CO)N1C[C@H](C)[C@H](CN(C)S(=O)(=O)c2ccc(F)cc2)Oc2ncc(C#CC(C)(C)O)cc2C1=O | inactive
23 | Cc1cccc(=O)n1CCCCN | inactive
24 | O=c1nc(NCc2ccco2)cc[nH]1 | inactive
25 | COc1ccc(NC(=O)N(C)C[C@@H]2OCCCC[C@H](C)Oc3ccc(NS(=O)(=O)c4ccc(OC)cc4)cc3C(=O)N([C@H](C)CO)C[C@H]2C)cc1 | inactive
26 | C[C@@H]1CN([C@H](C)CO)C(=O)c2cc(NC(=O)CCC(F)(F)F)ccc2O[C@@H](C)CCCCO[C@@H]1CN(C)C(=O)CCC(F)(F)F | inactive
27 | O=c1[nH]cnc2nc[nH]c12 | inactive
28 | COc1ccc(CN(C)C[C@H]2OCCCC[C@H](C)Oc3ccc(NS(=O)(=O)c4ccc(OC)cc4)cc3C(=O)N([C@@H](C)CO)C[C@@H]2C)cc1 | inactive
29 | Cc1noc(C)c1NC(=O)N(C)C[C@H]1OCCCC[C@@H](C)Oc2ccc(NC(=O)Nc3cccc4ccccc34)cc2C(=O)N([C@@H](C)CO)C[C@H]1C | inactive
30 | C[C@H](O)C#Cc1ccc2c(c1)O[C@@H](CN(C)C(=O)C1CCCCC1)[C@@H](C)CN([C@H](C)CO)S2(=O)=O | inactive
31 | COc1cc2c(cc1OC)CN(CCc1ccc(NC(=O)c3cccc4c(=O)c5cccc(OC)c5[nH]c34)cc1)CC2 | inactive
32 | COc1ccc(S(=O)(=O)Nc2ccc3c(c2)CC(=O)N([C@@H](C)CO)C[C@@H](C)[C@@H](CN(C)Cc2ccc(Oc4ccccc4)cc2)O3)cc1 | inactive
33 | CN1CCN(C(=O)C[C@H]2CC[C@@H]3[C@H](COC[C@@H](O)CN3Cc3ccc4c(c3)OCO4)O2)CC1 | inactive
34 | CN1CCN(C(=O)C[C@@H]2C=C[C@H](NC(=O)Cc3ccccn3)[C@@H](CO)O2)CC1 | inactive
35 | C[C@@H]1CCCCO[C@H](CN(C)S(=O)(=O)c2ccc(Cl)cc2)[C@@H](C)CN([C@@H](C)CO)C(=O)c2cc(NC(=O)Nc3cccc4ccccc34)ccc2O1 | inactive
36 | C=CCN1C(=O)[C@@]2(O[C@@H](CCO)[C@H]([Si](C)(C)F)[C@H]2C)c2cc(N3C(=O)c4cccc5cccc3c45)ccc21 | inactive
37 | COc1cc2c(cc1OC)CN(C(=O)[C@@H]1[C@H]3C(=O)O[C@H](c4ccccc4)[C@H](c4ccccc4)N3[C@H](c3ccc(OCCO)cc3)[C@@]13C(=O)Nc1ccc(C#CC4(O)CCCCCC4)cc13)CC2 | active
38 | COc1cccc(NC(=O)N(C)C[C@H]2Oc3ncc(C#Cc4ccncc4)cc3C(=O)N([C@@H](C)CO)C[C@@H]2C)c1 | active
39 | Cc1noc(C)c1NC(=O)N(C)C[C@@H]1Oc2c(NC(=O)Nc3ccc(C(F)(F)F)cc3)cccc2C(=O)N([C@H](C)CO)C[C@H]1C | inactive
